Measured values: the supplement of paper PMC9694430

Tests used:
Assay in all cases: thermal shift delta Tm vs DMSO control; higher = stronger stabilization (binding)
Conditions in all cases: 12.5 µM; protein concentration 2 µM
[1] = tested on: LOC_OS01G01410-cb001
Procedure, shortened: (§1)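 Thermal shift values come from differential scanning fluorimetry on purified rice kinase domains made in E. coli, with melting temperatures obtained from Boltzmann fits. Samples of 19.5 μl held 2 μM kinase, 100 mM potassium phosphate pH 7.5, 150 mM NaCl, 10% glycerol, 5 × SYPRO Orange and compound in DMSO, and were heated from 25°C to 95°C at 0.05°C/s. Each shift is a triplicate mean relative to the DMSO-only protein sample.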

[2] = tested on: LOC_OS01G02750-cb003
Procedure, shortened: as §1

[3] = tested on: LOC_OS01G10900-cb004
Procedure, shortened: as §1

[4] = tested on: LOC_OS01G13800-cb001
Procedure, shortened: as §1

[5] = tested on: LOC_OS01G14860-cb001
Procedure, shortened: as §1

[6] = tested on: LOC_OS01G21960-cb002
Procedure, shortened: as §1

[7] = tested on: LOC_OS01G39600-cb002
Procedure, shortened: as §1

[8] = tested on: LOC_OS01G48390-cb002
Procedure, shortened: as §1

[9] = tested on: LOC_OS01G51400-cb002
Procedure, shortened: as §1

[10] = tested on: T1, LOC_OS01G52050-cb004
T1 sequence (whole entry): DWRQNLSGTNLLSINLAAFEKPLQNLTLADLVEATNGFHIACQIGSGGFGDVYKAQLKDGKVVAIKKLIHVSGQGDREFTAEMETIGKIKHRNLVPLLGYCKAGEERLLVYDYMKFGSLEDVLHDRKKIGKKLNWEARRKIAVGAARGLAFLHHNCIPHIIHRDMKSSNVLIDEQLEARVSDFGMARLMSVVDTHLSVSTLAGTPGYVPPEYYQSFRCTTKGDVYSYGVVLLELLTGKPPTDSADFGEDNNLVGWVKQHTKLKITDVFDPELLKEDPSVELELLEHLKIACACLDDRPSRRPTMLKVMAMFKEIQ
Procedure, shortened: as §1

[11] = tested on: LOC_OS01G57100-cb003
Procedure, shortened: as §1

[12] = tested on: LOC_OS01G60330-cb001
Procedure, shortened: as §1

[13] = tested on: LOC_OS01G60700-cb002
Procedure, shortened: as §1

[14] = tested on: LOC_OS01G63280-cb003
Procedure, shortened: as §1

[15] = tested on: LOC_OS01G67340-cb003
Procedure, shortened: as §1

[16] = tested on: LOC_OS01G70970-cb002
Procedure, shortened: as §1

[17] = tested on: LOC_OS02G07810-cb001
Procedure, shortened: as §1

[18] = tested on: LOC_OS02G08530-cb003
Procedure, shortened: as §1

[19] = tested on: LOC_OS02G14120-cb001
Procedure, shortened: as §1

[20] = tested on: LOC_OS02G17970-cb001
Procedure, shortened: as §1
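Further: purified Escherichia coli-expressed rice kinase domain construct.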

Row | SMILES | thermal shift delta Tm [1] | thermal shift delta Tm [2] | thermal shift delta Tm [3] | thermal shift delta Tm [4] | thermal shift delta Tm [5] | thermal shift delta Tm [6] | thermal shift delta Tm [7] | thermal shift delta Tm [8] | thermal shift delta Tm [9] | thermal shift delta Tm [10] | thermal shift delta Tm [11] | thermal shift delta Tm [12] | thermal shift delta Tm [13] | thermal shift delta Tm [14] | thermal shift delta Tm [15] | thermal shift delta Tm [16] | thermal shift delta Tm [17] | thermal shift delta Tm [18] | thermal shift delta Tm [19] | thermal shift delta Tm [20]
1 | CC[C@@H]1C(=O)N(C)c2cnc(Nc3ccc(C(=O)N[C@H]4CC[C@H](N5CCN(CC6CC6)CC5)CC4)cc3OC)nc2N1C(C)C [Volasertib (BI 6727)] | 0.74 °C | 0.38 °C | 0.15 °C | 0.22 °C | 0.21 °C | 0.37 °C | 0.25 °C | 0.32 °C | 0.11 °C | 0.22 °C | 1.58 °C | 2.49 °C | 0.62 °C | 0.08 °C | 1.23 °C | 0.17 °C | 0.23 °C | 1.87 °C | -0.05 °C | 0.41 °C
2 | CC#CC(=O)Nc1ccc2ncnc(Nc3cccc(Br)c3)c2c1 | 2.55 °C | 1.15 °C | 2.56 °C | 0.12 °C | 1.15 °C | 0.48 °C | -0.38 °C | 2.25 °C | 0.38 °C | 1.8 °C | -0.79 °C | 0.53 °C | 1.56 °C | 0.9 °C | 1.06 °C | 0.37 °C | 0.86 °C | 1.43 °C | 2.95 °C | 1.1 °C
3 | COc1cc(F)c(F)c(Nc2ccc(I)cc2F)c1NS(=O)(=O)C1(C[C@H](O)CO)CC1 [Refametinib (RDEA119, Bay 86-9766)] | 1.35 °C | -1.27 °C | 0.47 °C | 0.32 °C | 0.61 °C | 0.52 °C | -0.03 °C | 0.23 °C | 0.02 °C | 1.46 °C | 0.45 °C | 1.69 °C | 0.96 °C | 0.75 °C | -0.44 °C | 0.49 °C | 0.84 °C | 0.79 °C | 1.54 °C | 1.26 °C
